Experimental data as given in the supplement of paper PMC11732987, “Enantioselective OTUD7B fragment discovery through chemoproteomics screening and high-throughput optimisation” (Communications Chemistry, 2025).

How the values were obtained:
Assay in all cases: log2 ratio of Biotin-Ahx-Ub-VS probe labelling (fragment/DMSO); higher = less target engagement (more negative = stronger competition), active = hit call of the paper (q ≤ 0.05, log2 ratio ≤ -1)
Settings in all cases: compound concentration: 200 uM; treatment time: 3 h
USP9X = USP9X (UniProt Q93008)
Summary of the method: (§1)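 Using Biotin-Ahx-Ub-VS at 0.5 µM final for 1 h, DUBs were labelled in HEK293T lysate (495 µg per sample) that had first been treated in triplicate with fragment at 200 µM or vehicle for 3 h. NeutrAvidin enrichment, LysC and trypsin digestion and diaPASEF LC-MS/MS followed. Spectronaut label-free quantities were global-median-normalised. Values are average log2 fragment/vehicle ratios by unpaired t-test, using proteins with ≥2 unique peptides.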

UniProt O00487 = target: UniProt O00487
Summary of the method: as §1

UniProt O00507 = target: UniProt O00507
Summary of the method: as §1

UniProt P51784 = target: UniProt P51784
Summary of the method: as §1

UniProt Q5T2D3 = target: T1, UniProt Q5T2D3
T1 sequence (whole entry): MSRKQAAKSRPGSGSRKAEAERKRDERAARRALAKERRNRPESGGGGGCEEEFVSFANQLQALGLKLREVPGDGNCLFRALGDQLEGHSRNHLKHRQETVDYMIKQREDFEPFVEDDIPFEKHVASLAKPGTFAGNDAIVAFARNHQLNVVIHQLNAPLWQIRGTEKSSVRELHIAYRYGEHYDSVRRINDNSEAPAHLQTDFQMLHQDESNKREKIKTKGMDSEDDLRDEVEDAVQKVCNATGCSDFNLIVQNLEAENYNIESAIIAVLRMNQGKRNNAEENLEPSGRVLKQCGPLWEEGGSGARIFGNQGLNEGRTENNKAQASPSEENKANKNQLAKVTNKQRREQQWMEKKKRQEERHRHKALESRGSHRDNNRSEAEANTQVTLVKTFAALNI
Summary of the method: as §1

UniProt Q8TE49 = target: T2, UniProt Q8TE49
T2 sequence (whole entry): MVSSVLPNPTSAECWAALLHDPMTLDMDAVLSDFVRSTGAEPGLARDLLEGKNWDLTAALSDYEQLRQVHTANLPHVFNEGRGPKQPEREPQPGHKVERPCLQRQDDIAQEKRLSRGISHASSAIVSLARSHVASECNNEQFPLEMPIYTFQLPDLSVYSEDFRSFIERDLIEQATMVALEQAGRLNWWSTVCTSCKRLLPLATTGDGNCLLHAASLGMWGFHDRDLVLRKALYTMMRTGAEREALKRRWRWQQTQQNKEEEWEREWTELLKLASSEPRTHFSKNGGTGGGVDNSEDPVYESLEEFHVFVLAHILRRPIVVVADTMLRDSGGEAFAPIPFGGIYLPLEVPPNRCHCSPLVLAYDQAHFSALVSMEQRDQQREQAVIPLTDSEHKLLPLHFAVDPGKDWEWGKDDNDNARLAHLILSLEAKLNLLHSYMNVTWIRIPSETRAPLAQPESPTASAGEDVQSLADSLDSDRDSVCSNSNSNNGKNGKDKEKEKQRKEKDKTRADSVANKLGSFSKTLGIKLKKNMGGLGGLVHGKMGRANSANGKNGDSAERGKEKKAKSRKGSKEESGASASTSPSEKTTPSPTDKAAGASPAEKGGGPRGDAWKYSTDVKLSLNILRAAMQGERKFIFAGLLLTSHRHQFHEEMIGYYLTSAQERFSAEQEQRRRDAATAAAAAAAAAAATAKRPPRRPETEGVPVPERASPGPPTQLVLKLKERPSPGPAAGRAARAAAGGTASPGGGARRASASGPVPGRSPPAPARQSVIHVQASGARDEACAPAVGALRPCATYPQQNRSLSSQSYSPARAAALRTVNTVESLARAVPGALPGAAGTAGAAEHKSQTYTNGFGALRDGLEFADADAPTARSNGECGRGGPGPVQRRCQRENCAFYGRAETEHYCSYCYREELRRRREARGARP
Summary of the method: as §1

UniProt Q9P2H5 = target: T3, UniProt Q9P2H5
T3 sequence (whole entry): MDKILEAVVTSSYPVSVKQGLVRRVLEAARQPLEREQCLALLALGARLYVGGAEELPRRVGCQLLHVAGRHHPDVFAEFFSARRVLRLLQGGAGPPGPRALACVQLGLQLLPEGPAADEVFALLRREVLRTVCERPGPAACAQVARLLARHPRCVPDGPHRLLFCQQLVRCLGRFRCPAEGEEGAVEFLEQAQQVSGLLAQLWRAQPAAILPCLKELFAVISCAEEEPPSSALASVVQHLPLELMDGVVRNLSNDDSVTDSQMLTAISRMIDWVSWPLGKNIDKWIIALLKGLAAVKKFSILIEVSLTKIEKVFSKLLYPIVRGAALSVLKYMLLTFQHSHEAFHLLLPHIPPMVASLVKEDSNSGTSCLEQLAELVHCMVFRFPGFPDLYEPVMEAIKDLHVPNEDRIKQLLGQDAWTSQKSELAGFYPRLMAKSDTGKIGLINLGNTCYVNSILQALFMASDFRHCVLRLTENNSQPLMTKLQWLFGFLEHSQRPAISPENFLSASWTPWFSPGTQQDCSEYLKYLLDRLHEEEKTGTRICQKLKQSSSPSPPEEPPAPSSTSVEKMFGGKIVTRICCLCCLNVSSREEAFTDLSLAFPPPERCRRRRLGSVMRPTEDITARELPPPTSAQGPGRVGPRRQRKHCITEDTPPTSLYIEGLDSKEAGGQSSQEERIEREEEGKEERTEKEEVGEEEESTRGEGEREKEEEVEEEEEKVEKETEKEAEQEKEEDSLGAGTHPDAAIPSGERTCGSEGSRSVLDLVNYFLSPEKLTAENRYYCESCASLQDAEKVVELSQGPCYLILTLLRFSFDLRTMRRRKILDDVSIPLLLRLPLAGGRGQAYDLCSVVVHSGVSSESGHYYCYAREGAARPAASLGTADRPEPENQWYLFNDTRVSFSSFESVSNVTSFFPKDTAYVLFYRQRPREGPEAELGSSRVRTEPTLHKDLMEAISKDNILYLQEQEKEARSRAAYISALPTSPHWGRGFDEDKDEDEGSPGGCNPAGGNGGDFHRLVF
Summary of the method: as §1

UniProt Q9UGI0 = target: T4, UniProt Q9UGI0
T4 sequence (whole entry): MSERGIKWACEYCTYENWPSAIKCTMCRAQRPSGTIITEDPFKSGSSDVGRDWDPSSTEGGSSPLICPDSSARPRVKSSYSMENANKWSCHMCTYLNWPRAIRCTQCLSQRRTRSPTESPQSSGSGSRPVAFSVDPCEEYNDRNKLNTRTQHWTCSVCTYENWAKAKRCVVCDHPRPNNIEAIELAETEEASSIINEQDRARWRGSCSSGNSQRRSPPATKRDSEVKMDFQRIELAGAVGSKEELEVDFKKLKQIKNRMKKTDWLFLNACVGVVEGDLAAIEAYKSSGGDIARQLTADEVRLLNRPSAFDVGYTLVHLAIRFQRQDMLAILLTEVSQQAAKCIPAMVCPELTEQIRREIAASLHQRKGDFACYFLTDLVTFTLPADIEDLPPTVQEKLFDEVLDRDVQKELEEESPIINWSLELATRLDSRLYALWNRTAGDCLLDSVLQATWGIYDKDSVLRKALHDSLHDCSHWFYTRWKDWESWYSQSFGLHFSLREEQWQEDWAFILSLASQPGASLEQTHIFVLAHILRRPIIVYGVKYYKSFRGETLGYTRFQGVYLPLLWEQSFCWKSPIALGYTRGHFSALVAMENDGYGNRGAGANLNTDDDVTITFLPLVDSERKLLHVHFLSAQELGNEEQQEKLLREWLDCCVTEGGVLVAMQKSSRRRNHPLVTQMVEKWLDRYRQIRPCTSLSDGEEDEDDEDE
Summary of the method: as §1

YOD1 = target: T5, YOD1 (UniProt Q5VVQ6)
T5 sequence (whole entry): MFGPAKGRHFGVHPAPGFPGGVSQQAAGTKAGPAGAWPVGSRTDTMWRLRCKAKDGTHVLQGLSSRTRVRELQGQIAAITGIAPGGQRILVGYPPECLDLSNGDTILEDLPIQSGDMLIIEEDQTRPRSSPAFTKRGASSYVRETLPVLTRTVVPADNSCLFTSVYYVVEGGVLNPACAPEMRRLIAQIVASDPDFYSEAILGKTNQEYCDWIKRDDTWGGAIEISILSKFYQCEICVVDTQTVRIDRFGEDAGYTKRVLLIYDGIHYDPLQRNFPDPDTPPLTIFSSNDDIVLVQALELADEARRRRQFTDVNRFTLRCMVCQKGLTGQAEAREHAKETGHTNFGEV
Summary of the method: as §1

Measured: log2 ratio of Biotin-Ahx-Ub-VS probe labelling

Sequence of UniProt P51784 (P51784 whole entry): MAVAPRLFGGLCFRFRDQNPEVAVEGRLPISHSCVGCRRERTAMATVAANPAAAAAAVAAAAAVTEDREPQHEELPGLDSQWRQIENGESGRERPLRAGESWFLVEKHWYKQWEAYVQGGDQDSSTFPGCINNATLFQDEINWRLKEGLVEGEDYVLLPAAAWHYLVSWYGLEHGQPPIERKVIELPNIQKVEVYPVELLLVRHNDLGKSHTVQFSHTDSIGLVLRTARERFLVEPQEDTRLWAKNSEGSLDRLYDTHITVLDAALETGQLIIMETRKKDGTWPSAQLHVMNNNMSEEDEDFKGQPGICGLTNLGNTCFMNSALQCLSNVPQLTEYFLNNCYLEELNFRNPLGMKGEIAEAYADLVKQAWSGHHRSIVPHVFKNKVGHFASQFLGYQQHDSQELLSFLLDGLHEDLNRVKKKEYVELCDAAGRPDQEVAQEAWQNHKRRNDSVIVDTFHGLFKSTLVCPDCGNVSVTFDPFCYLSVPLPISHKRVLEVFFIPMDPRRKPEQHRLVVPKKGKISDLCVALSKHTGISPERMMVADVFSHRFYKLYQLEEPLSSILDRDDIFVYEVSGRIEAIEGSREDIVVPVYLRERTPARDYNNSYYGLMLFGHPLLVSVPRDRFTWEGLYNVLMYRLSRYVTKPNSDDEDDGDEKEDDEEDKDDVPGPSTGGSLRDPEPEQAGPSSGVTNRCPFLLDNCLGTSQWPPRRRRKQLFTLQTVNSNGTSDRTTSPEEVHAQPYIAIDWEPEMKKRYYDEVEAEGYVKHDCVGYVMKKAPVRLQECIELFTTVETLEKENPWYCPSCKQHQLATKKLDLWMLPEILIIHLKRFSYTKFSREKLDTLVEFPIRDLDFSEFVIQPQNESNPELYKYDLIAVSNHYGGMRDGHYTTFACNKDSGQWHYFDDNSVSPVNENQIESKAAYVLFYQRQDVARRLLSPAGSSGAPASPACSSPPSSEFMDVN
Sequence of UniProt O00507 (O00507 whole entry): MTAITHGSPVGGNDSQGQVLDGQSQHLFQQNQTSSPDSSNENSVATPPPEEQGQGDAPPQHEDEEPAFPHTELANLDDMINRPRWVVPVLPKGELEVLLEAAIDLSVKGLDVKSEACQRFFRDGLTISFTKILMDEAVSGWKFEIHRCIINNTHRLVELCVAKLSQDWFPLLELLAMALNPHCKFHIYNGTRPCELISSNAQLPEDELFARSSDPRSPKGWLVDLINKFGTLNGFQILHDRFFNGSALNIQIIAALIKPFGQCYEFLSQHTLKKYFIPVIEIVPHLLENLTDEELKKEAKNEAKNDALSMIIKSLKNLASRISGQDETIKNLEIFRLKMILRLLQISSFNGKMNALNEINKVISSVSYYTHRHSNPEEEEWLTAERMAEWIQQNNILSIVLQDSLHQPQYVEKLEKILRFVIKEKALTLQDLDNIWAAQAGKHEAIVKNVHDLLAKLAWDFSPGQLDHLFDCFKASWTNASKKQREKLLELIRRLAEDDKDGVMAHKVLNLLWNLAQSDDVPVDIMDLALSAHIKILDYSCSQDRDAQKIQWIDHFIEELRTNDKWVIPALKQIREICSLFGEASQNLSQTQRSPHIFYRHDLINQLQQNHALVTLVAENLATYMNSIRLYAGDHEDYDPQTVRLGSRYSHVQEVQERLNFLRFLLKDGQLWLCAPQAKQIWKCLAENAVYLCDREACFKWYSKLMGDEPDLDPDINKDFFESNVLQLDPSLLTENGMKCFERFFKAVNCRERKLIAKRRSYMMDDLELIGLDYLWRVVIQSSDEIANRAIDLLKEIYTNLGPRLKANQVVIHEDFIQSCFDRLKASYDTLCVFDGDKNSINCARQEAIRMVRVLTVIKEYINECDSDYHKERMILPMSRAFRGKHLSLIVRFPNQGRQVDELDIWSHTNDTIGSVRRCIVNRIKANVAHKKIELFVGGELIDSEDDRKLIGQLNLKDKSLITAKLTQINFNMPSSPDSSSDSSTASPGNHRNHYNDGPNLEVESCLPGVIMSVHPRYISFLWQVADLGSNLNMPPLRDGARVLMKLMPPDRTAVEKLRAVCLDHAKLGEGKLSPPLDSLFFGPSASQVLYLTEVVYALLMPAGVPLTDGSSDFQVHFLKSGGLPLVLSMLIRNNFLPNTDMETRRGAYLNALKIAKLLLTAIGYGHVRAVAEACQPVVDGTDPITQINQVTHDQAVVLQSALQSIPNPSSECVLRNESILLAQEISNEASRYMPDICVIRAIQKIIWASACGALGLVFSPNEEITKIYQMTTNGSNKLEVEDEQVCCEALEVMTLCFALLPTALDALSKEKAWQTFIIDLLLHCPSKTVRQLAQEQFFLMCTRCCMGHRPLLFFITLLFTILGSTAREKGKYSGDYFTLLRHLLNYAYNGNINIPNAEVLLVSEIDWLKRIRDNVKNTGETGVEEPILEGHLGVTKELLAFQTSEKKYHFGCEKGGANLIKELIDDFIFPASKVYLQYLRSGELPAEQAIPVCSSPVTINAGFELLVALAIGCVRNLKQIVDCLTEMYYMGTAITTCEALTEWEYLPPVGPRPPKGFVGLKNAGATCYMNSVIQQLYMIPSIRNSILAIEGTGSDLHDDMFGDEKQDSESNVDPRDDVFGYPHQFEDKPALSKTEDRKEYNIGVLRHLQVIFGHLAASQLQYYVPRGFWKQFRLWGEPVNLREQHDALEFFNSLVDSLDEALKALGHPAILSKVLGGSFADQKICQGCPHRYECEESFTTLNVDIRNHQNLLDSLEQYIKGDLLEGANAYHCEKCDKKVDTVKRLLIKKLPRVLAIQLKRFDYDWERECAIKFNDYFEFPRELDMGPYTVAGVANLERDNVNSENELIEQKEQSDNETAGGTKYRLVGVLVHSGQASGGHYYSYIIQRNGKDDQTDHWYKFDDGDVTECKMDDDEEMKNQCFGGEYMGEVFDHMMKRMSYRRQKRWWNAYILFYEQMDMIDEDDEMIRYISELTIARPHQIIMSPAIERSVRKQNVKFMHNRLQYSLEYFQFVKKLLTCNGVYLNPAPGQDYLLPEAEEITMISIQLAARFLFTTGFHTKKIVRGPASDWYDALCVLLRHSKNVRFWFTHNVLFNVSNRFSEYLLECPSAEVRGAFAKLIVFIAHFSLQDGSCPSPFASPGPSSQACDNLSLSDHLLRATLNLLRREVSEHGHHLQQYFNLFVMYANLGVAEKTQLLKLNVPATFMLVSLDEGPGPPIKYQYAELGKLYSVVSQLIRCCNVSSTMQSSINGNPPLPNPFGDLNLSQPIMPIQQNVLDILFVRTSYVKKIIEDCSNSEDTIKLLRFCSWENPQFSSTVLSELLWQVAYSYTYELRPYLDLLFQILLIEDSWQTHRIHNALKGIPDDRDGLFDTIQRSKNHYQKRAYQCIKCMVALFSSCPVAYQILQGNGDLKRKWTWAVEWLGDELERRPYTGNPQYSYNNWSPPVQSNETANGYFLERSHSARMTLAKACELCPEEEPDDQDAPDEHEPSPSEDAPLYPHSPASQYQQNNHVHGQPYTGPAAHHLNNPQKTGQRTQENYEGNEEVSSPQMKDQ
Sequence of UniProt O00487 (O00487 whole entry): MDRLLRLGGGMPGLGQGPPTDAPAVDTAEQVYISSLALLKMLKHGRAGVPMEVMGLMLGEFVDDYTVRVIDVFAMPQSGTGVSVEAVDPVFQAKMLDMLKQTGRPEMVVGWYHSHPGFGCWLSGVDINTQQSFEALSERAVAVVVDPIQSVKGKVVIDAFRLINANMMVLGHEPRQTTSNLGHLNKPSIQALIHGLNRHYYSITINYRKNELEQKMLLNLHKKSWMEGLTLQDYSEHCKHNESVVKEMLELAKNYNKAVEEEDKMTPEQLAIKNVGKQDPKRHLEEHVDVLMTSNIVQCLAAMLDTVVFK

N#Cc1ccc(Cl)cc1NC(=O)CCl
inactive: USP9X -0.0196 | UniProt O00487 0.0781 | UniProt O00507 -0.451 | UniProt P51784 0.0676 | UniProt Q5T2D3 -0.0728 | UniProt Q8TE49 -0.577 | UniProt Q9P2H5 0.0403 | UniProt Q9UGI0 -0.441 | YOD1 0.0565
